Assay results from PubChem BioAssay (EPA / NIEHS).
Where “and” joins values, the source holds several entries; their conditions need not be identical. Equal values may be shown once. Inconclusive results are not listed. Calls of active or inactive are those of the source. How the source made its calls: active means hit-call score of the fitted dose curve at least 0.9, where 1 is the maximum; inconclusive means response in the unintended direction; inactive means score below 0.9.

Assays:
[1] = target: human Sirtuin 3 (SIRT3), SIRT3 (gene 23410) (UniProt Q9NTG7); test: NVS_ENZ_hSIRT3: NovaScreen (NVS) Enzymatic Assay for human Sirtuin 3 (SIRT3) (AID 2283222)
human Sirtuin 3 (SIRT3), SIRT3 (gene 23410), sequence (Q9NTG7 whole entry, looked up): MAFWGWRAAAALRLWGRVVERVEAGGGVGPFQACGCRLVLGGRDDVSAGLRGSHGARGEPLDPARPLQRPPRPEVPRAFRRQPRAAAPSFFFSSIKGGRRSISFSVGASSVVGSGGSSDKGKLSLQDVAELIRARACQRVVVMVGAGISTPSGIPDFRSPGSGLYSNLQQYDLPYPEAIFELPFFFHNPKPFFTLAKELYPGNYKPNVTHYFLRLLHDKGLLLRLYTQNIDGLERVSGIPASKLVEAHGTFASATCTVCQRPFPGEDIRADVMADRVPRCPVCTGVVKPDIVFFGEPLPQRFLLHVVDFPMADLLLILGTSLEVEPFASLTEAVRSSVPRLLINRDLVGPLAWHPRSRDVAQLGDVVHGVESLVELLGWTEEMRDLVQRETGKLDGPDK
Procedure, shortened: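 Cell-free enzyme assay with recombinant protein and fluorescent substrate, product separated by electrophoretic mobility shift; read 1 hour after dosing. Screened in duplicate at 25 uM, then singleton concentration-response up to 50 uM; loss of signal versus DMSO.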

[2] = target: human Sirtuin 2 (SIRT2), SIRT2 (gene 22933) (UniProt Q8IXJ6); test: NVS_ENZ_hSIRT2: NovaScreen (NVS) Enzymatic Assay for human Sirtuin 2 (SIRT2) (AID 2283217)
Procedure, shortened: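 Cell-free recombinant human SIRT2, fluorescent substrate with product separated by electrophoretic mobility shift, 1 hr. Screened in duplicate at 25 uM; hits rerun singly in concentration-response up to 50 uM, relative to DMSO.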

[3] = target: human Sirtuin 1 (SIRT1), SIRT1 (gene 23411) (UniProt Q96EB6); test: NVS_ENZ_hSIRT1: NovaScreen (NVS) Enzymatic Assay for human Sirtuin 1 (SIRT1) (AID 2283219)
human Sirtuin 1 (SIRT1), SIRT1 (gene 23411), sequence (Q96EB6 whole entry, looked up): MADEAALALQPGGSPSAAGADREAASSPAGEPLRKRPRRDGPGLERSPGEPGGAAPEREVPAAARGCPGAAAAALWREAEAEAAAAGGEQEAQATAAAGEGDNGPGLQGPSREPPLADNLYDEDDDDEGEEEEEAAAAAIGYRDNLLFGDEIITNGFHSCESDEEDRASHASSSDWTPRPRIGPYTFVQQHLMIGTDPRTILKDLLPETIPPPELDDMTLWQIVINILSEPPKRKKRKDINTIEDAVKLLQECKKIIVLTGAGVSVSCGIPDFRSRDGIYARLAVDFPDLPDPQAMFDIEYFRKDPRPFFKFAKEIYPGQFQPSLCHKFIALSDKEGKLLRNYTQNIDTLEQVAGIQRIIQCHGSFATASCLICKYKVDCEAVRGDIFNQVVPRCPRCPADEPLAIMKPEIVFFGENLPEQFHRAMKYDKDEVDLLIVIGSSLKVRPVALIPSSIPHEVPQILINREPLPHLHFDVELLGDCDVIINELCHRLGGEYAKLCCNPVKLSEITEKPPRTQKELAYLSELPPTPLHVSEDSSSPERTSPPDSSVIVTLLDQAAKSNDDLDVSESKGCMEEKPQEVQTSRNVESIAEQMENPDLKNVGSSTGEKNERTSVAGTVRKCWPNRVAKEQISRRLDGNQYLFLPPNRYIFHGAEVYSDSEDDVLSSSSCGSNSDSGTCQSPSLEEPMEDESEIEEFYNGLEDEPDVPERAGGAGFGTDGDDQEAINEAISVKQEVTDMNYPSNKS
Procedure, shortened: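 Cell-free recombinant SIRT1 with a fluorescent substrate; substrate and product separated by electrophoretic mobility shift and read by fluorescence intensity, 1 h after dosing. Primary screen at 25 uM in duplicate; hits re-run in concentration-response up to 50 uM, relative to DMSO.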

[4] = target: rat Adenylate Cyclase, Forskolin Stimulated, Adcy5 (gene 64532) (UniProt Q04400); test: NVS_ENZ_rACFSKBinding: NovaScreen (NVS) Enzymatic Assay for rat Adenylate Cyclase, Forskolin Stimulated (AID 2283232)
rat Adenylate Cyclase, Forskolin Stimulated, Adcy5 (gene 64532), sequence (Q04400 whole entry, looked up): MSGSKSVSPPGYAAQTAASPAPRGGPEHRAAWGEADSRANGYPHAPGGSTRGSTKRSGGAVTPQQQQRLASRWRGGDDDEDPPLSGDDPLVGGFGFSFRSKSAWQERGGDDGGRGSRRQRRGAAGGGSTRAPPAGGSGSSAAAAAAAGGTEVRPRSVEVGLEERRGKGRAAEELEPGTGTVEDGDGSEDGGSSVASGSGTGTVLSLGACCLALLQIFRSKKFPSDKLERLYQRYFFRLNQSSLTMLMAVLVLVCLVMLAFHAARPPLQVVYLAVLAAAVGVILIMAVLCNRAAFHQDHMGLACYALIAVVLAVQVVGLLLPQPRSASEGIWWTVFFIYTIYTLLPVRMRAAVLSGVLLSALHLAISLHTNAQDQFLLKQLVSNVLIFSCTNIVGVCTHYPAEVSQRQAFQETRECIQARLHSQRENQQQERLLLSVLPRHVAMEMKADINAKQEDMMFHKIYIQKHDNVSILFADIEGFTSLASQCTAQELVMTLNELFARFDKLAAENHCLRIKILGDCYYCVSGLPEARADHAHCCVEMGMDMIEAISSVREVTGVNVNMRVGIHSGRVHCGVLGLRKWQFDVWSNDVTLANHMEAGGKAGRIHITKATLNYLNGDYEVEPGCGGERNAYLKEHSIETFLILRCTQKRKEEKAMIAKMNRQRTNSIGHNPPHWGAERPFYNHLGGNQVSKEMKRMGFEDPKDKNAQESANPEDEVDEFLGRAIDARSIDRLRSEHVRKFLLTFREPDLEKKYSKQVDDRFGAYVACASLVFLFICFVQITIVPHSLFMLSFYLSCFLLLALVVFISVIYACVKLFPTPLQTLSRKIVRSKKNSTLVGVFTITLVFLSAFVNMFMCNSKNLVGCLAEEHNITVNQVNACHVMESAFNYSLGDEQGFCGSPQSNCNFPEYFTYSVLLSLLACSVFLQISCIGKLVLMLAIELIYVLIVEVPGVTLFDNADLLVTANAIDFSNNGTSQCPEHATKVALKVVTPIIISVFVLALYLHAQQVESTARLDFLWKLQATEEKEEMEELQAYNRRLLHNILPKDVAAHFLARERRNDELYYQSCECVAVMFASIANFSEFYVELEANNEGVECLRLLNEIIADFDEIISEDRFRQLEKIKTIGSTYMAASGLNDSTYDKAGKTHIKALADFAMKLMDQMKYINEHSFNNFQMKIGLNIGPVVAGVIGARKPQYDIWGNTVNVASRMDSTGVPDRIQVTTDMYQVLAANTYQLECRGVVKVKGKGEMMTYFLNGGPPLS
Procedure, shortened: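 Rat forebrain membrane preparation, cell-free, read 1 h after dosing by filter-based scintillation counting. Primary screen in duplicate at 25 uM; actives (e.g. ≥30% inhibition) rerun in concentration-response up to 50 uM; fit versus DMSO.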

[5] = tested on: rat Monoamine Oxidase, MAO-A, Peripheral (MAOAP), gene 29253; test: NVS_ENZ_rMAOAP: NovaScreen (NVS) Enzymatic Assay for rat Monoamine Oxidase, MAO-A, Peripheral (MAOAP) (AID 2283237)
Procedure, shortened: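 Rat liver mitochondrial membranes served as the MAO-A source, with enzyme activity measured by radiometric scintillation counting 1.17 hours after dosing. Loss of signal was fitted against DMSO; primary screen used 25 uM in duplicate, follow-up used concentration series.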

[6] = target: rat Monoamine Oxidase, MAO-B, Central (MAOBC), Maob (gene 25750) (UniProt P19643); test: NVS_ENZ_rMAOBC: NovaScreen (NVS) Enzymatic Assay for rat Monoamine Oxidase, MAO-B, Central (MAOBC) (AID 2283238)
rat Monoamine Oxidase, MAO-B, Central (MAOBC), Maob (gene 25750), sequence (P19643 whole entry, looked up): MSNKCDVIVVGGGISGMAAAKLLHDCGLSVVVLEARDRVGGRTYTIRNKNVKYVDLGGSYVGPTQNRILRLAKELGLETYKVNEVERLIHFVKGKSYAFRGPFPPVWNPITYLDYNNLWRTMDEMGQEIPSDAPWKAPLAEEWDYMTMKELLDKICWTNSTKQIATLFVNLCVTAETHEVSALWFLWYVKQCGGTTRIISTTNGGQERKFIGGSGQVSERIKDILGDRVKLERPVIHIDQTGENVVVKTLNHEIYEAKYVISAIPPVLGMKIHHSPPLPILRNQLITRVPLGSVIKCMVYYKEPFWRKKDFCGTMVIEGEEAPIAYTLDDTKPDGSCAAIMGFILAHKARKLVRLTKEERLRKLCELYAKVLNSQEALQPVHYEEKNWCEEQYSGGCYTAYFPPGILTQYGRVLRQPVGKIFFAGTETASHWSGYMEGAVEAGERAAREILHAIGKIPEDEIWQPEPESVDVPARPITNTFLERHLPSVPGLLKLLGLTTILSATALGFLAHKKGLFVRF
Procedure, shortened: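 MAO-B activity in rat brain tissue preparation, cell-free, measured radiometrically by scintillation counting 1.17 h after dosing. Screened in duplicate at 25 uM; actives then in concentration-response up to 50 uM. Loss of signal versus DMSO scored.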

[7] = target: bovine Dopamine Receptor (DR), Non-selective Binding, DRD1 (gene 281125) (UniProt Q95136); test: NVS_GPCR_bDR_NonSelective: NovaScreen (NVS) G Protein-Coupled Receptor Assay for bovine Dopamine Receptor (DR), Non-selective Binding (AID 2283241)
bovine Dopamine Receptor (DR), Non-selective Binding, DRD1 (gene 281125), sequence (Q95136 whole entry, looked up): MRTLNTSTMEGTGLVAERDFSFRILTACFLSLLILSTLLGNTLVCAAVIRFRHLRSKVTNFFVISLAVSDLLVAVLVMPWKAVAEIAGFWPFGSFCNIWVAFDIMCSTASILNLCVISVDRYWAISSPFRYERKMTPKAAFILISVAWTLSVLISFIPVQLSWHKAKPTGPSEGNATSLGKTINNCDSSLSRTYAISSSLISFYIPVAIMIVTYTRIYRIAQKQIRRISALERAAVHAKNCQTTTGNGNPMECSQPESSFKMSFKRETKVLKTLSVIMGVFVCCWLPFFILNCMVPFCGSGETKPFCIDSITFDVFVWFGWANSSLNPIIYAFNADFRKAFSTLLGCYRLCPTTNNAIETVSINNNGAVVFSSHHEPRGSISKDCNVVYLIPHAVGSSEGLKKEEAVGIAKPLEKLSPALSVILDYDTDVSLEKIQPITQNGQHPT
Procedure, shortened: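 Bovine striatal membranes; radioligand displacement read by filtration and scintillation counting 1 h after dosing, loss of signal vs DMSO. Screened in duplicate at 25 uM, then concentration-response for hits.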

[8] = target: human Vascular Endothelial Growth Factor Receptor 2 (VEGFR2), KDR (gene 3791) (UniProt P35968); test: NVS_ENZ_hVEGFR2: NovaScreen (NVS) Enzymatic Assay for human Vascular Endothelial Growth Factor Receptor 2 (VEGFR2) (AID 2283230)
Procedure, shortened: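 Cell-free recombinant VEGFR2 kinase, fluorescent substrate with electrophoretic mobility-shift separation; read 1 h after dosing. Screened at 25 uM in duplicate, hits to concentration-response up to 50 uM; loss-of-signal versus DMSO.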

[9] = target: rat Acetylcholinesterase (AChE), Ache (gene 83817) (UniProt P37136); test: NVS_ENZ_rAChE: NovaScreen (NVS) Enzymatic Assay for rat Acetylcholinesterase (AChE) (AID 2283233)
rat Acetylcholinesterase (AChE), Ache (gene 83817), sequence (P37136 whole entry, looked up): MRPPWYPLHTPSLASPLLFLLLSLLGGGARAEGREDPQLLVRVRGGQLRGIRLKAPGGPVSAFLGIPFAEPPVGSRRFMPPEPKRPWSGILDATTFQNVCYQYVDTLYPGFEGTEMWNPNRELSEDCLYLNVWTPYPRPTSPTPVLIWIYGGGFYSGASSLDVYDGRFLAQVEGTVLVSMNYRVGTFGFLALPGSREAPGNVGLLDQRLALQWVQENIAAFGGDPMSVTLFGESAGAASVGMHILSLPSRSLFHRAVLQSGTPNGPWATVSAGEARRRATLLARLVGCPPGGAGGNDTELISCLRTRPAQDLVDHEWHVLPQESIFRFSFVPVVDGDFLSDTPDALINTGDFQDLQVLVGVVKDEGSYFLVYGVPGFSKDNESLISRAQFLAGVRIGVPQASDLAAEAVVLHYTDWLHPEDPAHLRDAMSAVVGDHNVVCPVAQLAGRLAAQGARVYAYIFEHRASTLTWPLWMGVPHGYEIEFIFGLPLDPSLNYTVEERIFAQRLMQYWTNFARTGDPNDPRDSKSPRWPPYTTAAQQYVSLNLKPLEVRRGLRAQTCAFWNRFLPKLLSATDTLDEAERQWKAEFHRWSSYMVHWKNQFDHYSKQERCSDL
Procedure, shortened: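 Rat brain membrane acetylcholinesterase activity measured colorimetrically 0.33 h after compound addition, loss of signal relative to DMSO. Primary screen in duplicate at 25 uM; actives re-run as concentration-response with 50 uM top concentration.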

[10] = target: sheep Cyclooxygenase-1 (Cox1), PTGS1 (gene 443551) (UniProt P05979); test: NVS_ENZ_oCOX1: NovaScreen (NVS) Enzymatic Assay for sheep Cyclooxygenase-1 (Cox1) (AID 2283239);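 further: actives reduce cyclooxygenase activity so potencies are for inhibitors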
sheep Cyclooxygenase-1 (Cox1), PTGS1 (gene 443551), sequence (P05979 whole entry, looked up): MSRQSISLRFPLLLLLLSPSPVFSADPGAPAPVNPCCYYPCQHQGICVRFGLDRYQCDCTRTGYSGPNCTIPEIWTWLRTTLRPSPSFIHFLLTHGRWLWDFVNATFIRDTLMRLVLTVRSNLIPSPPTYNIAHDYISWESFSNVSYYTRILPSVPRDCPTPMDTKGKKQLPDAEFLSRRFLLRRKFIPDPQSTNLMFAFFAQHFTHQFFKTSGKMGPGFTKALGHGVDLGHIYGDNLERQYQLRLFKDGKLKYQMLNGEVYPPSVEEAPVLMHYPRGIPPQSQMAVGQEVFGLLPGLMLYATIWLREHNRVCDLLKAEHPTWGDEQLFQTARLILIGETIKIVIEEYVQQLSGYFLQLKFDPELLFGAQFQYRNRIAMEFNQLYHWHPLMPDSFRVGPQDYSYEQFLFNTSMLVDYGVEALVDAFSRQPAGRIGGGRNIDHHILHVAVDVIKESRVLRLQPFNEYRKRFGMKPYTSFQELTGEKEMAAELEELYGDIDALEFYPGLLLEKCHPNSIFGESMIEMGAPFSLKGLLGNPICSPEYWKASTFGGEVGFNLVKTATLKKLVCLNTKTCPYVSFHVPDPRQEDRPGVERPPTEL
Procedure, shortened: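 Tested in duplicate at 25 uM, then in concentration series if active, against seminal vesicle extract from sheep. Enzyme activity was measured colorimetrically at 0.66 hour and normalised to DMSO.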

[11] = target: human Tropomyosin Receptor Kinase A (TRKA), NTRK1 (gene 4914) (UniProt P04629); test: NVS_ENZ_hTrkA: NovaScreen (NVS) Enzymatic Assay for human Tropomyosin Receptor Kinase A (TRKA) (AID 2283224)
Procedure, shortened: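 Recombinant human TrkA activity read after 1 h by fluorescence with electrophoretic mobility shift separating substrate and product. Primary screen in duplicate at 25 uM; actives were rerun in concentration-response up to 50 uM. Loss of signal versus DMSO.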

[12] = target: human SRC Proto-Oncogene, Non-receptor Tyrosine Kinase (SRC), SRC (gene 6714) (UniProt P12931); test: NVS_ENZ_hSRC: NovaScreen (NVS) Enzymatic Assay for human SRC Proto-Oncogene, Non-receptor Tyrosine Kinase (SRC) (AID 2283223)
Procedure, shortened: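 Cell-free kinase activity assay with fluorescent substrate, product separated by electrophoretic mobility shift, read 1 h after dosing. Duplicate single point at 25 uM, then concentration-response up to 50 uM; loss of signal versus DMSO.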

[13] = target: human Vascular Endothelial Growth Factor Receptor 3 (VEGFR3), FLT4 (gene 2324) (UniProt P35916); test: NVS_ENZ_hVEGFR3: NovaScreen (NVS) Enzymatic Assay for human Vascular Endothelial Growth Factor Receptor 3 (VEGFR3) (AID 2283229)
Procedure, shortened: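 Cell-free recombinant VEGFR3 kinase reaction with fluorescent substrate, read 1 h after dosing by electrophoretic mobility shift separation of substrate and product. Single-concentration duplicate screen at 25 uM, then concentration-response up to 50 uM; loss of activity versus DMSO.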

[14] = target: rat Catechol-O-Methyl Transferase (COMT), Comt (gene 24267) (UniProt P22734); test: NVS_ENZ_rCOMT: NovaScreen (NVS) Enzymatic Assay for rat Catechol-O-Methyl Transferase (COMT) (AID 2283235)
rat Catechol-O-Methyl Transferase (COMT), Comt (gene 24267), sequence (P22734 whole entry, looked up): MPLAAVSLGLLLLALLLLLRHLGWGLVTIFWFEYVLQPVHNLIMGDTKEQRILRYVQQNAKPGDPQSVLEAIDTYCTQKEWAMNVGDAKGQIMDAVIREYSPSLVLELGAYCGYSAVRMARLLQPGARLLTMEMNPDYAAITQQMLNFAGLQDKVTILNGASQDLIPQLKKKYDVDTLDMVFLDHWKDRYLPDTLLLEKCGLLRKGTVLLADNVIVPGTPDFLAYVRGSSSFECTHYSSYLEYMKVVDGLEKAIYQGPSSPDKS
Procedure, shortened: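 Cell-free enzyme activity with protein extracted from rat dorsal striatum, measured by HPLC with absorbance detection. Compounds screened at 25 uM in duplicate; actives then run in concentration-response up to 50 uM, loss of signal versus DMSO.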

[15] = target: human Tyrosine Protein Kinase Receptor Tie-2 (Tie2), TEK (gene 7010) (UniProt Q02763); test: NVS_ENZ_hTie2: NovaScreen (NVS) Enzymatic Assay for human Tyrosine Protein Kinase Receptor Tie-2 (Tie2) (AID 2283225)
Procedure, shortened: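 Recombinant human Tie2 kinase activity was read cell-free by fluorescence with electrophoretic mobility shift, 1 hour after dosing. The screen used 25 uM in duplicate, then concentration-response up to 50 uM. Signal loss was scored against DMSO.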

[16] = target: sheep Cyclooxygenase-2 (Cox2), PTGS2 (gene 443460) (UniProt P79208); test: NVS_ENZ_oCOX2: NovaScreen (NVS) Enzymatic Assay for sheep Cyclooxygenase-2 (Cox2) (AID 2283231)
Procedure, shortened: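 Enzyme from ovine placenta, cell-free; colorimetric absorbance read 0.66 hour after dosing, loss of signal vs DMSO. Screened in duplicate at 25 uM, then concentration-response up to 50 uM.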

[17] = target: human Vascular Endothelial Growth Factor Receptor 1 (VEGFR1), FLT1 (gene 2321) (UniProt P17948); test: NVS_ENZ_hVEGFR1: NovaScreen (NVS) Enzymatic Assay for human Vascular Endothelial Growth Factor Receptor 1 (VEGFR1) (AID 2283226)
Procedure, shortened: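 Cell-free assay of recombinant human VEGFR1 kinase with substrate, measured 1 h after dosing; fluorescence with electrophoretic mobility-shift separation of substrate and product, referenced to DMSO; primary screen at 25 uM in duplicate, actives then run in concentration series.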

With `CCc1nn(C)c(C(=O)NCc2ccc(C(C)(C)C)cc2)c1Cl` the outcome [1] was “inactive”.

With `CCCCNC(=O)OCC#CI` the outcome [2] was “inactive”, the AC50 [3] was 11.9 µM (active) and 10.7 µM (active) and the outcome [1] was “inactive”. The AC50 [4] was 18.1 µM (active) and 19.4 µM (active), the AC50 [5] was 36.8 µM (active) and 25 µM (active) and the outcome [6] was “inactive”. The outcome [7] was “inactive”.

In the case of `C=CCC1=C(C)C(OC(=O)C2C(C=C(C)C)C2(C)C)CC1=O` (configuration not stated), the outcome [1] was “inactive”, the outcome [8] was “inactive” and the outcome [5] was “inactive”.

With `CS/C(C)=N/OC(=O)N(C)SN(C)C(=O)O/N=C(\C)SC` the AC50 [3] was 6.69 µM (active), the AC50 [4] was 6.77 µM (active) and the AC50 [9] was 2 µM (active).

For `COc1nc(NC(C)C)nc(NC(C)C)n1`, the AC50 [6] was 1.29 µM (active).

`CC(C)(C)c1ccc(CSc2cnn(C(C)(C)C)c(=O)c2Cl)cc1` was tested, and the outcome [6] was “inactive” and the outcome [10] was “inactive”.

With `CC(Oc1ccc(Cl)cc1Cl)C(=O)O` (configuration not stated) the outcome [11] was “inactive”.

`CNC(=O)ON=CC(C)(C)SC` was tested, and the AC50 [9] was 6.41 µM (active).

In the case of `CCCC1COC(Cn2cncn2)(c2ccc(Cl)cc2Cl)O1` (configuration not stated), the outcome [12] was “inactive”.

For `CN(C)C(=S)SSC(=S)N(C)C`, the outcome [2] was “inactive”, the AC50 [3] was 6.68 µM (active) and the AC50 [4] was 6.85 µM (active). The outcome [5] was “inactive” and the outcome [10] was “inactive”.

`COC(=O)C=C(C)OP(=O)(OC)OC` was tested, and the AC50 [9] was 1.52 µM (active).

`N#Cc1nn(-c2c(Cl)cc(C(F)(F)F)cc2Cl)c(N)c1S(=O)C(F)(F)F` (configuration not stated) was tested, and the outcome [1] was “inactive”.

For `N#Cc1cc(Br)c(O)c(Br)c1`, the outcome [11] was “inactive”, the outcome [13] was “inactive” and the AC50 [14] was 0.677 µM (active).

`C=CCC1=C(C)[C@@H](OC(=O)[C@@H]2[C@@H](C=C(C)C)C2(C)C)CC1=O` was tested, and the outcome [10] was “inactive”.

With `COC(=O)C(C)Oc1ccc(Oc2ccc(Cl)cc2Cl)cc1` (configuration not stated) the outcome [15] was “inactive”.

`CC1COC(Cn2cncn2)(c2ccc(Oc3ccc(Cl)cc3)cc2Cl)O1` (configuration not stated) was tested, and the outcome [1] was “inactive” and the AC50 [5] was 1.3 µM (active).

In the case of `CCOC(=O)CC(SP(=S)(OC)OC)C(=O)OCC` (configuration not stated), the outcome [14] was “inactive” and the outcome [6] was “inactive”.

With `C=CC1(C)OC(=O)N(c2cc(Cl)cc(Cl)c2)C1=O` (configuration not stated) the AC50 [16] was 5.97 µM (active), the outcome [6] was “inactive” and the outcome [10] was “inactive”.

`COP(=S)(OC)Oc1nc(Cl)c(Cl)cc1Cl` was tested, and the outcome [9] was “inactive” and the outcome [14] was “inactive”.

In the case of `COc1cnc(OC)n2nc(NS(=O)(=O)c3c(OCC(F)F)cccc3C(F)(F)F)nc12`, the outcome [17] was “inactive”.
